Experimental data as given in the supplement of paper PMC12636033.
± gives the standard deviation of the averaged measurements. Whole data set: some 33,000 sequences, median “E-score (rank enrichment, -0.5 to 0.5)” near -0.0075, cut for the highest 2% near 0.23. This excerpt belongs to a sample that is enriched for the highest values.

Test system: WT Max(13-93) synthetic (M65Nle)
Assay: PBM 8-mer E-score (E-score (rank enrichment, -0.5 to 0.5)); higher = stronger preferential binding
Description: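 Protein binding microarray (universal PBM chip covering all 10-mers in fixed probe flanks) with chemically synthesized human Max(13-93) bHLH-LZ analogs (not full-length Max) bearing noncanonical residues (hArg, Tha, Aib, Nle at 65) and aromatic Cys staples. Read-out per 8-mer (and its reverse complement): E-score (rank-based enrichment, -0.5 to 0.5) and Z-score of median probe intensity.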

Sequence | PBM 8-mer E-score
CGTAGAAA | 0.2 ± 0.024
CATAATAA | 0.114 ± 0.18
CACATGGG | 0.276 ± 0.0049
ACAGCGTC | 0.0682 ± 0.028
CAACTATA | 0.119 ± 0.098
TCGAGACA | -0.125 ± 0.06
CGCTAGTA | -0.0479 ± 0.0027
AGTGCCCC | -0.0153 ± 0.009
ATAAAGTA | 0.18 ± 0.043
GTTAAATA | 0.257 ± 0.1
ATTAATTG | 0.128 ± 0.089
AAATGACG | 0.0648 ± 0.073
AATCCTCT | 0.079 ± 0.071
GATGTGAC | -0.231 ± 0.026
ATGCAACG | 0.0584 ± 0.039
AGGGACAA | -0.0703 ± 0.11
AGCCGCTC | -0.0773 ± 0.005
ATCGTCTC | -0.00218 ± 0.023
ATATTAGA | 0.172 ± 0.004
CAATCACA | 0.247 ± 0.019
CAGGGGTC | -0.0985 ± 0.052
ATGTGTAG | 0.25 ± 0.041

Sequence | PBM 8-mer E-score
TCCCGGGA | -0.251 ± 0.0053
ATCATCAC | 0.0578 ± 0.072
CCAACCGC | -0.126 ± 0.13
GCGTTTTA | 0.0184 ± 0.062
AATCACCT | 0.115 ± 0.11
CTGGATAA | -0.0145 ± 0.043
CAAACACG | 0.285 ± 0.064
CATGTGGA | 0.324 ± 0.032
GTGTCATA | 0.291 ± 0.0065
CATGGTCA | 0.291 ± 0.031
CAAAAAGC | -0.0124 ± 0.093
GCATGTCA | 0.208 ± 0.011
CAGAGGTA | 0.0024 ± 0.058
ACGCACAG | -0.0926 ± 0.096
GTCATCAA | 0.0407 ± 0.073
ACATATCA | 0.252 ± 0.013
ACACACGG | -0.09 ± 0.023
GGGATGAA | -0.0123 ± 0.093
AGTCACAT | 0.251 ± 0.0014
CAGTGAAC | 0.0267 ± 0.035
AATTCATG | 0.132 ± 0.0098
CAAATCAC | 0.0214 ± 0.064

Sequence | PBM 8-mer E-score
ACGTGTAG | 0.1905 ± 0.0018
ACACATGC | 0.23 ± 0.089
CAAGGCTA | -0.0688 ± 0.18
AGGCCCTC | 0.00332 ± 0.043
ACCGTAAT | -0.00988 ± 0.068
AATAATAA | 0.242 ± 0.013
CATGATAA | 0.296 ± 0.039
ATCGGCCA | -0.199 ± 0.054
AGAGACCG | -0.14 ± 0.044
AAAATATA | 0.254 ± 0.032
TGCCGGAA | -0.154 ± 0.028
CTTACTAC | 0.08987 ± 0.00056
CATAGGTA | 0.00152 ± 0.065
CTAAACAA | 0.0536 ± 0.046
AGGGAATC | -0.0163 ± 0.031
AACGCGTC | -0.0583 ± 0.0094
GAAATCCA | -0.0865 ± 0.057
CCGTGCCA | -0.0364 ± 0.14
AATTTAGC | 0.121 ± 0.065
GAGGAAAA | 0.113 ± 0.23
ACGTGTCA | 0.3263 ± 0.0031
AGAGTGAA | -0.133 ± 0.058

Sequence | PBM 8-mer E-score
ATGTTTCC | 0.225 ± 0.092
ACAGTATG | 0.135 ± 0.041
ACATGATC | 0.241 ± 0.024
CCCTTCTA | 0.2 ± 0.016
ATTGCATG | 0.163 ± 0.15
CGATATAC | 0.0759 ± 0.16
GAGCATGC | 0.249 ± 0.018
CATGTGCA | 0.321 ± 0.025
ATTAGGCG | -0.0541 ± 0.021
ATGAACCA | 0.145 ± 0.06
ACCAATCG | 0.0164 ± 0.0081
ACAAAAAC | 0.215 ± 0.07
ACATATAC | -0.00226 ± 0.03
AATATAAT | 0.156 ± 0.023
CTACACTC | -0.0808 ± 0.031
ACACGTGT | 0.487 ± 0.002
GTTTCCAA | 0.0481 ± 0.061
ACTTAAAC | 0.0371 ± 0.073
AGACACCC | -0.159 ± 0.022
GCTAAAAC | -0.101 ± 0.028
AGGGTTCG | 0.0226 ± 0.091
